D2 PAM-1 = human D2 receptor positive allosteric modulation; P14416; DiscoveRx D2 beta-arrestin cells, luminescence, 90 min; 100% = 57 uM dopamine signal; potentiation, % (concentration not given with the values); hit rate 0.23% among 360,000; AID 624464; in the data active = potentiation above about 50%; inconclusive = mostly about 30% to 49%
Target sequence (P14416 whole entry, looked up): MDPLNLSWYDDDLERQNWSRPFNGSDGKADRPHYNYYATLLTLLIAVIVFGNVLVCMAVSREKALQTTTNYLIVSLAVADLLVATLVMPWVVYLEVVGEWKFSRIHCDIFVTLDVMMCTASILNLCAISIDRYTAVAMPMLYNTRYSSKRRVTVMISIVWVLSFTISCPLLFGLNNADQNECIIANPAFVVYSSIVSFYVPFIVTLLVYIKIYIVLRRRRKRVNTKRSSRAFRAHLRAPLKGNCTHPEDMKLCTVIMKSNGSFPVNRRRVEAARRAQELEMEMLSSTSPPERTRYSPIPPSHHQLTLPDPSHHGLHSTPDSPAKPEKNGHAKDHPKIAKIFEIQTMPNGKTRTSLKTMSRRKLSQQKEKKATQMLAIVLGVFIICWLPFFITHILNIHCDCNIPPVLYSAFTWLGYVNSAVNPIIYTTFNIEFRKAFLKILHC
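PathHunter D2 cells, attached overnight at 37 deg C, received compound in DMSO plus dopamine at EC20 (50 nM final) for 90 min at 37 deg C. Beta-arrestin recruitment was read as luminescence after 1 h with detection reagent at ambient temperature.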
D2 ag-1 = activates the human D2 dopamine receptor. activation, % (concentration not given with the values). P14416. DiscoveRx PathHunter D2 beta-arrestin, luminescence, 90 min; 100% = 57 uM dopamine signal. hit rate 0.084% among 360,000; in the data active = activation above about 40%; inconclusive = between about 15% and that limit
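DiscoveRx PathHunter D2 beta-arrestin cells (2,100/well) attached overnight, then compound-stimulated 90 min at 37 C in HBSS/10 mM HEPES/0.1% Tween-20 buffer; beta-galactosidase complementation read by luminescence after 1 h at ambient temperature. Dopamine 57 uM final (EC100) as control.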
D2 PAM-2 = positively modulates the human D2 dopamine receptor allosterically; potentiation, % at 10 µM; HEK293 T-REx D2, calcium flux, EC20 dopamine potentiation; P14416; hit rate 0.34% among 340,000;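 active = potentiation over 3 SD above the plate norm, cut at about 30% in these data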
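Potentiation of an EC20 dopamine calcium response is measured in a force-coupled, tetracycline-inducible Hek293 Trex D2 line. Compound-only kinetic reads over 180 s flag agonists before dopamine addition.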
D2 antagonist = D2 dopamine receptor (human) antagonism; hit rate 2% among 340,000; HEK293 TREx D2 cells, calcium flux, dopamine EC80; AID 485344; inhibition, % at 10 µM; in the data active = inhibition above about 30%; inactive = below that, where a call was filed
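Read-out: kinetic calcium fluorescence (1 cycle/s) in inducible HEK293 T-REx D2 cells after an EC80 dopamine addition that followed 180 s compound preincubation. Loss of the dopamine response indicates antagonism.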
D2 ag-2 = activates the human D2 dopamine receptor | P14416 | AID 485358 | HEK293 T-REx D2 cells, calcium flux agonist mode | hit rate 0.53% among 340,000 | activation, % at 2 µM;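 active = activation over 3 SD above normal in the single-dose calcium agonist read, cut at about 30% in these data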
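Agonism is scored from calcium flux in a force-coupled, inducible HEK293 cell line expressing D2, read kinetically for 180 s after compound addition against dopamine controls.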
Large screens that a line does not name were inactive. This is a sample that favours compounds with a hit; in the whole collection about 2.4% have one here.

C=Cc1ccc(Cn2c(C)c(CNCc3ccc(SC)cc3)c(C(=O)O)c2C)cc1	none (no result: D2 PAM-1, D2 ag-1, D2 PAM-2, D2 antagonist)
CSCCC(NC(=O)c1ccccc1)C(=O)NCCc1ccc2c(c1)OCCO2 (stereo not drawn)	D2 antagonist 66
COc1cccc(/C=N/Nc2ccc(C(=O)O)cc2)c1O	D2 PAM-1 79
CSCCC(NC(=O)c1ccco1)C(=O)N1CCCCCCC1 (stereo not drawn)	none
CCN(C[C@H]1N[C@@](Cc2ccccc2)(C(=O)OC)[C@H]2C(=O)N(C)C(=O)[C@@H]12)S(=O)(=O)c1ccc(C(C)(C)C)cc1	none (no result: D2 PAM-2, D2 antagonist, D2 ag-2)
COc1ccc(NC(=O)C2(C)CCN2Cc2ccc(OC(F)(F)F)cc2)cc1OC (stereo not drawn)	none (no result: D2 PAM-2, D2 antagonist, D2 ag-2)
COc1ccc(-c2csc(NCCc3nc4cc(Cl)c(Cl)cc4n3CCCO)n2)cc1	none (no result: D2 PAM-2, D2 antagonist, D2 ag-2)
O=C1N/C(=N\S(=O)(=O)c2ccccc2)S/C1=C\c1cc([N+](=O)[O-])ccc1O	D2 ag-2 33
COc1ccc(CN2CCCN(CC(=O)Nc3cc(C)ccc3C)S2(=O)=O)cc1	none (no result: D2 PAM-1, D2 ag-1, D2 antagonist)
OC1(c2ccc(Br)cc2)CCN(Cc2cccc(Br)c2)CC1	D2 antagonist 103
CCCCCOc1ccc(C(=O)Nc2ccc(N3CCOCC3)cc2N2CCOCC2)cc1	D2 PAM-2 78.4
CC(C)(C)C(=O)n1nc(-c2ccccc2)oc1=O	D2 antagonist 31
COc1ccc(C2=NOC(C(=O)NCc3ccc(F)cc3)C2)cc1OC (stereo not drawn)	D2 PAM-2 37
N#C/C(=C\c1ccc(-c2ccc(F)cc2)o1)C(=O)Nc1nc(-c2cccs2)cs1	none
COc1ccc(Cl)cc1NC(=S)NCCc1ccc(F)cc1	D2 antagonist 40
CC(=O)Nc1ccccc1-c1nc2ccccc2n(CC(=O)c2ccc(C)c(C)c2)c1=O	none (no result: D2 PAM-1, D2 ag-1, D2 antagonist)
Cc1ccc(S(=O)(=O)c2nc(-c3ccccc3)oc2N2CCCCCC2)cc1	none (no result: D2 PAM-1, D2 ag-1, D2 antagonist)
O=C(Nc1ccc(F)cc1)C1(S(=O)(=O)c2ccc(Cl)cc2)CC1	D2 antagonist 37
O=C(NCc1cccc(F)c1)c1ccc2nc(CCc3ccccc3)oc2c1	none (no result: D2 PAM-1, D2 ag-1, D2 antagonist, D2 ag-2)
O=C(CCCN1C(=O)/C(=C\c2cccs2)SC1=S)NNC(=O)c1cccnc1	none (no result: D2 PAM-2, D2 antagonist, D2 ag-2)
Cc1cc(C(=O)CSc2nnc(N)s2)c(C)n1CCc1ccc(Cl)cc1	none
CC(=O)c1c(C)[nH]c(C(=O)Nc2nc(-c3ccc(Cl)cc3)cs2)c1C	none
Cc1ccc(CNC(=O)c2nnn(-c3cccc(C)c3)c2N)cc1	none (no result: D2 PAM-2, D2 antagonist, D2 ag-2)
COc1ccc(C(NC(=O)C2CCN(CCOc3ccc(Cl)cc3Cl)CC2)c2cccs2)cc1 (stereo not drawn)	D2 ag-1 70 (no result: D2 PAM-2, D2 antagonist, D2 ag-2)
COc1cc(F)c(C2=CC(=O)C[C@H](c3ccc(Cl)cc3)C2)cc1F	D2 antagonist 35
CN(C)CCNc1oc(-c2ccccc2Cl)nc1S(=O)(=O)c1ccccc1	none
CC(NCC(O)c1ccc([N+](=O)[O-])cc1)C12CC3CC(CC(C3)C1)C2 (stereo not drawn)	D2 antagonist 38
Cn1nnnc1SCCCNCc1ccc(-c2ccc(Br)cc2)o1	none (no result: D2 PAM-1, D2 ag-1, D2 antagonist)
Clc1ccc(OCCOCCN2CCc3ccccc3C2)c(Cl)c1	D2 antagonist 64
CCn1cnc2c1c(=O)n(Cc1csc(-c3ccccc3)n1)c(=O)n2Cc1ccccc1	none
COc1ccc2ccccc2c1/C=N/NC(=O)c1nnn(-c2nonc2N)c1C(C)C	D2 antagonist 35
O=C(NNC1CC(=O)N(c2ccc(Cl)cc2)C1=O)c1ccco1 (stereo not drawn)	none
CCN(CC)CCNC(=O)c1ccc(Cn2c(=O)c3cccn3c3cccnc32)cc1	none (no result: D2 PAM-1, D2 ag-1, D2 antagonist)
CC(OC(=O)Cn1[nH]c(=O)c2ccccc2c1=O)C(=O)Nc1ccccc1[N+](=O)[O-] (stereo not drawn)	none
Cc1ccc(C)c(N2CCN(C(=O)CN3C(=S)NC(C)(C)CC3C)CC2)c1 (stereo not drawn)	D2 antagonist 41
COc1ccc(C(=O)NC2CC3CCCC(C2)N3Cc2ccccc2)cc1OC (stereo not drawn)	D2 antagonist 82
CCC(C)(C)n1nnnc1C(c1ccc(O)c(OC)c1)N1CCc2ccccc2C1 (stereo not drawn)	D2 antagonist 35.1
COc1ccc(C(=O)Nc2ccc3nc4c(c(Nc5ccccc5OC)c3c2)CCCC4)c(OC)c1	none (no result: D2 PAM-1, D2 ag-1, D2 antagonist)
Cc1ccccc1-c1nc(SCC(=O)NCc2ccco2)c2c(=O)n(C)c(=O)n(C)c2n1	none (no result: D2 PAM-1, D2 ag-1, D2 PAM-2, D2 antagonist)
Cc1cc(OCCN2CCCCC2)nc2ccccc12	D2 antagonist 31
Cn1cc(CNCCCn2ncc3ccccc32)c(-c2ccccc2F)n1	D2 antagonist 37.2
COc1cc(OC)cc(N(C(=O)c2snc(C(N)=O)c2N)C(C(=O)NCC2CCCO2)c2ccc(C)o2)c1 (stereo not drawn)	D2 PAM-2 35 (no result: D2 PAM-1, D2 ag-1)
CCN(CC)CCNC(=S)Nc1ccc2nc3n(c(=O)c2c1)CCCCC3	none
COc1ccc(S(=O)(=O)N(C(=O)c2ccco2)c2cc3sc(=O)oc3c3ccccc23)cc1	D2 PAM-1 97, D2 ag-1 inconclusive
CN(C)/C=N/c1ncc(C(=O)c2ccc(Cl)cc2Cl)s1	none
Cc1ccc2c(c1)c1c(c(=O)n(-c3ccccc3C)c(=O)n1CC(=O)NCCC1=CCCCC1)n2C	none (no result: D2 PAM-1, D2 ag-1, D2 antagonist, D2 ag-2)
CCSc1c(-c2ccccc2)nc2c(C)cccc2c1C(=O)O	D2 ag-2 34
Fc1ccc(-n2cc(CNCCc3ccncc3)c(-c3ccccc3Cl)n2)cc1	D2 antagonist 31
Cc1c(C)n(-c2ccccc2)c2ncnc(NCCN(C)C)c12	D2 antagonist 39.7
COC(=O)c1ccc(O)cc1	none
COc1ccc(CN2CCC(C(=O)N(C)CCc3ccc(OC)c(OC)c3)CC2)c(OC)c1	D2 PAM-2 31
Cc1cc(C)nc(NS(=O)(=O)c2ccc(N=NN(C)C)cc2)n1	none
NC(=O)C1CCN(C(=O)CN2CCc3ccccc32)CC1	D2 antagonist 45.3
Clc1cccc(CNc2ncnc3c2nc2n3CCCC2)c1	none (no result: D2 PAM-1, D2 ag-1, D2 antagonist)
COc1cccc(NC(=O)COc2cc(O)c3c(c2)OC(C)(C)CC3=O)c1	none
CN(C(=O)Cn1nc(Cc2cccnc2)c2ccccc2c1=O)c1cccc(C(F)(F)F)c1	none (no result: D2 PAM-1, D2 ag-1, D2 antagonist, D2 ag-2)
O=[N+]([O-])c1cc(CN2CCN(c3cccc(C(F)(F)F)c3)CC2)c2cccnc2c1O	D2 antagonist 36
